# Most compounds without a hit are left out; they make up all but 4.1% or so of the library.
# FMDV inh – High Throughput Screening for Foot and Mouth Disease Virus Antivirals | FMDV antiviral cell-based qHTS | 410,000 tested, 1.2% active | Potency, µM (series often up to 57.9 µM), for the others: at the highest dose activity change, negative = inhibition, hits mostly inhibitors | AID 1159524, 2015; calls by dose curve; tested in HEK293T cells; further: read-out not given here; nearly all actives have a fitted effect of over 45% in size
# AmpC inh detg – qHTS Inhibitors of AmpC Beta-Lactamase (assay with detergent) | P00811 | AmpC hydrolysis of nitrocefin, absorbance 480 nm, 0.01% Triton | Potency, µM (top dose mostly 114 µM), for inactives: at the top dose activity change, negative = inhibition, actives largely listed as inhibitors | 370,000 tested, 0.041% active | AID 485294, 2010;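 further: 0% = no-compound wells and -100% = no-enzyme wells; nearly all actives have a fitted effect of over 25% in size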
# Target sequence (P00811 whole entry, looked up): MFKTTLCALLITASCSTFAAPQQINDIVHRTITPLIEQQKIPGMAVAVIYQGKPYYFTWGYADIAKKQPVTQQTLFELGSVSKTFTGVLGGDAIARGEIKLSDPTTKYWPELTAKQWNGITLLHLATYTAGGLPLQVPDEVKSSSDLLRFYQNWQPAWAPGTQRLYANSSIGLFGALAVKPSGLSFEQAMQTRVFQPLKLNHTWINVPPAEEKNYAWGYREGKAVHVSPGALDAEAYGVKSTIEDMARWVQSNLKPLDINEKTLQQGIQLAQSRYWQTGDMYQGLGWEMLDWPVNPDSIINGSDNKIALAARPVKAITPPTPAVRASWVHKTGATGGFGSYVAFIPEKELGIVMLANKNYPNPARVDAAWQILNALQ
#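 20 mM phosphate pH 7.0 + 0.01% (detergent screen) or 0.0001% Triton X-100; 5.3 nM AmpC reagent; cpd preinc 15 min RT; nitrocefin (800 uM stock) to start; A480 q20 s × 4 min; Activity was normalised to no-enzyme and no-compound control wells.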
# AmpC inh no detg – qHTS Inhibitors of AmpC Beta-Lactamase (assay without detergent) | 330,000 tested, 0.52% active | AmpC nitrocefin hydrolysis, absorbance 480 nm, 0.0001% Triton | P00811 | Potency, µM (series often up to 57.1 µM), for the others: at the top dose activity change, negative = inhibition, most hits filed as inhibitors;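 further: plate controls were no compound for no effect and no enzyme for full effect; nearly all actives have a fitted effect of over 20% in size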
#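 AmpC (5.3 nM in the dispensed reagent) in 20 mM phosphate pH 7.0 with 0.01% (detergent screen) or 0.0001% Triton X-100 was preincubated with compounds for 15 min at room temperature. Nitrocefin was then added from an 800 uM solution, and hydrolysis was followed at 480 nm.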
# Sm TGR inh – qHTS Assay for the Inhibitors of Schistosoma Mansoni Peroxiredoxins; purified TGR, DTNB reduction, TNB absorbance 405 nm; Schistosoma mansoni thioredoxin glutathione reductase (TGR), Q962Y6; Potency, µM (titrated, usually from 114 µM), for inactives: at the highest dose activity change, negative = inhibition, most hits filed as inhibitors; 360,000 tested, 3% active; AID 485364, 2010; further: nearly all actives have a fitted effect of over 60% in size
#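 Kinetic colorimetric format: TGR-catalysed, NADPH-driven DTNB reduction monitored via TNB absorbance. Enzyme dispensed at 20 nM; compound exposure 15 min at room temperature before reaction start.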
# AMA1-RON2 inh – qHTS for Inhibitors of AMA1-RON; Towards Development of Antimalarial Drug Lead: Primary Screen; Plasmodium falciparum AMA1 (3D7) - RON2 peptide interaction; AlphaScreen AMA1-biotinylated RON2 peptide binding; Potency, µM (highest dose often 58.2 µM), inactives show at the top dose activity change, negative = inhibition, usual class: inhibitors; 360,000 tested, 0.2% active; AID 720542, 2013;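 further: 0% = vehicle wells and -100% = peptide control; nearly all actives have a fitted effect of over 45% in size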
#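 AMA1 (3D7) with his tag at 25 nM final met compounds first, then biotinylated RON2 peptide at 25 nM; detection used donor plus acceptor beads, 10 µg/mL apiece, read by AlphaScreen after 30 min at room temperature.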
# The depositor's hits bear a star; u = inconclusive; x = no result given; ! = not active in a repeat; [ ] = another dose, or the depositor's remark. Unless noted, the call rests on the fitted dose curve; in most records, active means well fitted curve in the direction sought with a large enough effect; inconclusive means small, poorly fitted or top-dose-only effect, or another doubt; inactive means no such curve, though single readings can be large; an effect the other way counts as inactive or inconclusive. Unless noted, on the % scale 0 is the no-effect control and ±100 the full control effect; potency means the concentration at half of the fitted maximal effect.
SMILES,FMDV inh,AmpC inh detg,AmpC inh no detg,Sm TGR inh,AMA1-RON2 inh
CCc1ccc(C2Sc3ccccc3NC3=C2C(=O)c2ccccc23)cc1 (centres undefined),54%,1%,x,11%,x
CC(C)n1c(SCC(=O)NCc2ccco2)nnc1C1CC1,-17%,6%,3%,18µM*,-12%
CC(=O)NC(c1ccc(C)cc1)c1cc(Cl)c2cccnc2c1O (centres undefined),-19%,-15%,-15%,-7%,84%
Cc1ccc2c(c1)Oc1ccc(NC(=O)CCl)cc1C(=O)N2,14µM*,-3%,-37%,11µM*,-9%
COC(CN(C(=O)CCl)C(C(=O)NC1CCCC(C)C1C)c1ccc(C)cc1)OC (centres undefined),u,-3%,13%,40µM*,-2%
Cc1ccc(S(=O)(=O)Nc2cccc(-c3ccc(N4CCC(C)CC4)nn3)c2)s1,-21%,-3%,x,3%,x
COc1cccc(Cn2c(=O)c(-c3cccs3)nc3cnc(N(C)C)nc32)c1,-2%,x,x,x,x
COC(=O)Nc1ccc(S(=O)(=O)N2CCCCC2C(=O)NCc2ccco2)cc1 (centres undefined),-1%,u,-17%,-9%,0%
CCOc1ccccc1NC(=O)CSc1nccn1-c1cccc(C)c1,u,7%,x,7%,x
CC(C)C(=O)NNC(=O)CSc1ncnc2c1cnn2-c1ccccc1Cl,-26%,-7%,-1%,-9%,112%
CCN(CC)C(=O)COC(=O)c1cc(-c2ccc(OC)cc2)nc2ccccc12,x,6%,159%,-7%,38%
O=C(/C=C/c1ccco1)N1CCCC(c2ccccc2)C1 (centres undefined),-24%,u,-17%,x,0%
COc1cccc(-c2cc(C(F)(F)F)n3ncc(C(=O)NCC4CCCO4)c3n2)c1 (centres undefined),28µM*,0%,0%,u,-25%
O=C(CC1S/C(=N/N=C/c2c[nH]c3ccc(OCc4ccccc4)cc23)NC1=O)Nc1ccccc1 (centres undefined),-13%,u,5µM*,1%,-8%[2.32 µM]
Oc1c(Cl)cc(Cl)cc1/C=N/NC(=S)NC1CC2C=CC1C2 (centres undefined),-24%,-1%,8.9µM*,-8%,-12%
CCCn1nc(NC(=O)c2ccco2)c2cc3ccccc3nc21,u,u,-4%[2.29 µM],45µM*,23%
O=C(CSc1nc2ccccc2nc1Cc1ccc(Cl)cc1)NCCc1ccccc1,-2%,20%,x,8%,x
C#Cc1cccc(C(=O)NCc2nc(-c3ccccc3NC(C)=O)oc2C)c1,2%,x,x,x,x
Cc1c(C(=O)NCc2cccc(F)c2)sc2ncnc(NCC3CCCO3)c12 (centres undefined),-9%,x,x,x,x
CCOC(=O)C1=C(CSc2nc(C)ccc2C#N)OC(N)=C(C#N)C1c1cccc(OC)c1OC (centres undefined),-22%,u,-22%,13µM*,-4%
COc1cc(/C=N/NC(=O)c2ccc(F)cc2)ccc1OC(=O)c1ccco1,8%,-2%,10µM*,-10%,8%
COC(=O)CCC(=O)OC1(C)C(=O)C=C2C=C3CCCN3C=C2C1=O (centres undefined),-14%,-7%,-21%,u,u
Cc1c(Cl)cccc1-n1c(CCC(=O)O)ccc1-c1cccs1,-12%,6%,x,40µM*,x
O=c1[nH]c(=O)n(Cc2ccccc2)c(O)c1C=Nc1ccc(CN2CCOCC2)cc1,u,-12%,6%,35µM*,-3%
O=C(c1ccc(CS(=O)c2ccccc2Cl)o1)N1CCN(C2CCCCC2)CC1 (centres undefined),0%,x,x,x,1%
SMILES,FMDV inh,AmpC inh detg,AmpC inh no detg,Sm TGR inh,AMA1-RON2 inh
Clc1ccc(-c2noc(CSc3nnc(-c4ccncc4)n3-c3ccccc3)n2)cc1,25µM*,-12%,116%,-24%,-11%
Cc1cccc(OCC(=O)Nc2cccc(OCc3cc(=O)n4cccc(C)c4n3)c2)c1,-28%,3%,x,0%,x
CCOC(=O)Cc1csc(NC(=O)NC2(C(F)(F)F)Oc3ccccc3O2)n1,-20%,-10%,-36%,14µM*,18%
Cc1ccc(C(=O)NCCc2csc(C)n2)cc1,20%,u,-5%,1%,9%
Cn1c(=O)c(Nc2ccc(O)cc2)c2c3c(cccc31)C(=O)c1ccccc1-2,-11%,0%,-59%,u,25µM*
COc1cccc(Cn2c(=O)cnc3cnc(OCc4ccccc4)nc32)c1,-18%,x,x,x,x
CCOc1cc(CNC(=O)C2COc3ccccc3C2)cc(OCC)c1OCC (centres undefined),-12%,16%,x,3%,x
COC(=O)c1cc(O)cc(OC)c1Oc1cc(C)cc(O)c1C(=O)O,0%,3%,-40%,7.1µM*,u
CCOc1ccc(C(=O)Nc2cccc(C(=O)O)c2C)cc1Cl,1.8µM*,-7%,-5%,-3%,-10%
Cc1sc2ncnc(N3CCC(C(=O)N(C)CC(=O)Nc4ccccc4Cl)CC3)c2c1C,22µM*,-2%,184%,-13%,27%
Cc1oc(-c2ccc(Cl)cc2)nc1CS(=O)CC(=O)NC(C)c1ccccc1 (centres undefined),2%,-3%,138%,8.9µM*,-4%
O=c1[nH]c(=O)n(-c2cccc(Cl)c2)c(O)c1/C=N/c1ccccn1,-14%,-14%,-35%,79µM*,11%
C=CCn1c(SCC(=O)NC2CCCC2)nc2scc(-c3ccco3)c2c1=O,-29%,u,35µM*,11µM*,u
COc1ccc(-c2ccc(/C=N/N3C(=O)C4C5C=CC(C6CC56)C4C3=O)o2)c([N+](=O)[O-])c1 (centres undefined),u,-7%,-28%,-14%,-24%
CCOC(=O)c1c(NC(=O)c2cc3nc(-c4ccc(OC)cc4)cc(C(F)(F)F)n3n2)sc2c1CCC(C)C2 (centres undefined),-2%,4%,x,-6%,x
Cc1cc(C)n(CCNC(=O)c2cc(COc3ccc4ncccc4c3)on2)n1,13µM*,2%,21%,3%,24%
CC(C)c1ccc(CC(=O)N2CCC2(C)C(=O)Nc2cnc3ccccc3c2)cc1 (centres undefined),u,x,x,x,-9%
CCOCCCNC(=O)C(=O)Nc1c2c(nn1-c1ccccc1)CSC2,-13%,1%,x,-1%,x
CN1CCN(c2ncc3nc(-c4ccccc4)c(=O)n(CCC#N)c3n2)CC1,-17%,x,x,x,x
NNC(=O)c1cc2c(N3CCC(Cc4ccccc4)CC3)ncnc2s1,14µM*,-17%,-9%,-4%,55%
O=C1OC(Nc2nc3ccccc3s2)c2ccccc21 (centres undefined),26%,-8%,-12%,-11%,102%

# Screening results as filed in PubChem.
